Measurements: PubChem BioAssay (NCATS)
Results filed as inconclusive are left out. Where a call stands in place of a potency, no number is given. Activity calls are given as the source filed them. The call rests on the fitted dose curve; in most records, active means well fitted cell-killing curve with a large enough effect; inconclusive means small, poorly fitted or top-dose-only effect, or effect the other way; inactive means flat fitted curve, though single readings scatter.

Tested on: SKOV3
Assay: Primary qHTS to identify gynecologic anti-cancer compounds using libraries of approved drugs and bioactive compounds (AID 1345084); further: nearly all actives have a fitted effect of over 55% in size
Settings: Gynecologic cancer cell panel viability, ATPlite luminescence, 48 h; series mostly up to 57.5 µM
Method in brief: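 In this quantitative HTS, cell killing is estimated from loss of ATP-dependent luciferase light. Cells see five compound concentrations over a 48 h exposure.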

Row | SMILES | Potency | activity change, negative = cytotoxicity
1 | Cc1ccccc1-n1nc(-c2c(-c3ccc(F)cc3)nn3c2NC[C@@H](CO)C3)ccc1=O | inactive | 
2 | C[C@@H]1O[C@@H](OC(=O)Cc2ccccc2)[C@H](O)[C@H](O)[C@H]1O | inactive | 
3 | C=C(C(=O)O)C1CC(O)C2(C)CCCC(C)(O)C2C1 (centres undefined) | inactive | 
4 | C=C1CC/C=C(/CO)C(=O)C[C@@H]2[C@@H]1C[C@@]2(C)COC(C)=O | inactive | 
5 | COC(=O)Cn1nc(-c2cccc(OC)c2)c2ccccc21 | inactive | 
6 | CC(O)/C=C/C1(O)C(C)C(O)C(O[C@@H]2O[C@H](CO)[C@@H](O)[C@H](O)[C@H]2O)CC1(C)C (some centres undefined) | inactive | 
7 | CC(C)=CCC[C@](C)(O[C@@H]1O[C@H](CO[C@@H]2O[C@@H](CO)[C@H](O)[C@H]2O)[C@@H](O)[C@H](O)[C@H]1O)[C@H]1CC[C@]2(C)[C@@H]1[C@H](O)C[C@@H]1[C@@]3(C)CC[C@H](O[C@@H]4O[C@H](CO)[C@@H](O)[C@H](O)[C@H]4O[C@@H]4O[C@H](CO)[C@@H](O)[C@H](O)[C@H]4O)C(C)(C)[C@@H]3CC[C@]12C | inactive | 
8 | CNc1nc(Cc2ccccc2)nc2c1CCNC[C@@H]2C | inactive | 
9 | COc1cc(C)c(C(=O)NC2C(C)OC(OC3CCC(C)C4C3C=C(C)C3/C(C)=C\CC/C(C)=C/C5(C)C=C(C(=O)O)C(C)CC56OC(=O)/C(=C(\O)C34C)C6=O)C(O)C2(C)O)c(O)c1 (centres undefined) |  | -10.1% [at 11.6 µM] (inactive)
10 | CC(=O)/C=C/C1(O)C(C)CC(O[C@@H]2O[C@H](CO)[C@@H](O)[C@H](O)[C@H]2O)CC1(C)C (some centres undefined) | inactive | 
11 | COc1cc2c(cc1O)CC(O)(CO)C(CO)C2c1ccc(OC2OC(CO)C(O)C(O)C2O)c(OC)c1 (centres undefined) | inactive | 
12 | COc1cc(O)cc(O[C@@H]2O[C@H](CO)[C@@H](O[C@@H]3OC[C@](O)(CO)[C@H]3O)[C@H](O)[C@H]2O)c1OC | inactive | 
13 | CC(C)(CC(=O)N1CCCC1)NCC(=O)N1C[C@@H](F)C[C@H]1C#N | inactive | 
14 | COC(=O)c1ccccc1O[C@@H]1O[C@H](CO[C@@H]2OC[C@@H](O)[C@H](O)[C@H]2O)[C@@H](O)[C@H](O)[C@H]1O | inactive | 
15 | CC(=O)[C@@H]1C[C@H](C(C)(C)O[C@@H]2O[C@H](CO)[C@@H](O)[C@H](O)[C@H]2O)CC[C@@]2(CO)OC(=O)C[C@@H]12 | inactive | 
16 | C=C(C(=O)O)[C@@H]1CC[C@@]2(C)CC[C@@H](O)C(=C)C2C1 (some centres undefined) | inactive | 
17 | CC1(C)C2CCC1(C)C(OC(=O)C(O)(CC(=O)O)CC(=O)O)C2 (centres undefined) | inactive | 
18 | Oc1ccc(CC2NCCc3cc(O)c(O)cc32)cc1 (centres undefined) | inactive | 
19 | C[C@@H]1O[C@@H](OC2C(CO)OC(OCC3OC(OC(=O)[C@]45CCC(C)(C)CC4C4=CCC6[C@@]7(C)CC[C@@H](O)[C@](C)(C(=O)O)C7CC[C@@]6(C)[C@]4(C)CC5)C(O)C(O)C3O)C(O)C2O)[C@H](O)[C@H](O)[C@H]1O (some centres undefined) |  | 5.25% [at 11.6 µM] (inactive)
20 | COc1cc([C@H]2OC[C@](O)(Cc3ccc(O[C@@H]4O[C@H](CO)[C@@H](O)[C@H](O)[C@H]4O)c(OC)c3)[C@@H]2CO)ccc1O | inactive | 

Row | SMILES | Potency | activity change, negative = cytotoxicity
21 | COc1ccc(/C=C/C(=O)O[C@@H]2[C@@H](OC(C)=O)[C@@H](OC(C)=O)[C@H](O[C@H]3[C@@H]4C=CO[C@@H](O[C@@H]5O[C@H](CO)[C@@H](O)[C@H](O)[C@H]5O)[C@@H]4[C@@]4(CO)O[C@@H]34)O[C@H]2C)cc1 | inactive | 
22 | CC(C)=CCc1c(O)cc2oc3cc(C)cc(O)c3c2c1C | inactive | 
23 | C[C@H]1CC[C@@]2(OC1)O[C@H]1CC3C4CC[C@H]5C[C@@H](O[C@@H]6O[C@H](CO)[C@H](O[C@@H]7O[C@H](CO)[C@@H](O)[C@H](O[C@@H]8OC[C@@H](O)[C@H](O)[C@H]8O)[C@H]7O[C@@H]7O[C@H](CO)[C@@H](O)[C@H](O)[C@H]7O)[C@H](O)[C@H]6O)[C@H](O)C[C@]5(C)C4=CC(=O)[C@]3(C)[C@H]1[C@@H]2C (some centres undefined) |  | 0.679% [at 11.6 µM] (inactive)
24 | CC(C)=CCC[C@](C)(O[C@@H]1O[C@H](CO[C@@H]2O[C@@H](CO)[C@H](O)[C@H]2O[C@@H]2OC[C@@H](O)[C@H](O)[C@H]2O)[C@@H](O)[C@H](O)[C@H]1O)[C@H]1CC[C@]2(C)[C@@H]1[C@H](O)CC1[C@@]3(C)CC[C@H](O[C@@H]4O[C@H](CO)[C@@H](O)[C@H](O)[C@H]4O[C@@H]4O[C@H](CO)[C@@H](O)[C@H](O)[C@H]4O)C(C)(C)C3CC[C@]12C (some centres undefined) |  | 24.5% [at 6.55 µM] (inactive)
25 | CC(=O)N[C@H]1[C@H](O[C@H]2CC[C@]3(C)C4CC=C5[C@@H]6CC(C)(C)CC[C@]6(C(=O)O)[C@H](O)C[C@@]5(C)[C@]4(C)CC[C@H]3C2(C)C)O[C@H](CO)[C@@H](O)[C@@H]1O (some centres undefined) | inactive | 
26 | C=C1CCC2C(C)(C(=O)O)CCCC2(C)C1CC/C(C)=C\CO (centres undefined) | inactive | 
27 | C=CC(C)(C)C12Nc3c(ccc4c3OC(C)(C)C=C4)C1(O)CC1C(=O)N3CCCC3C(=O)N12 (centres undefined) | inactive | 
28 | COc1ccc(C(=O)OC2C3C=COC(OC4OC(CO)C(O)C(O)C4O)C3C3(CO)OC23)cc1OC (centres undefined) | inactive | 
29 | CC(C)C1NC(=O)C2CCCN2C1=O (centres undefined) | inactive | 
30 | C[C@]12CCC[C@](C)(C(=O)O)C1CCC13CC(CO)C(CCC12)C3 (some centres undefined) | inactive | 
31 | CC1(C)C(=O)N2c3ccccc3C(O)(CC(C(=O)O)n3cnc4ccccc4c3=O)C2N1O (centres undefined) | inactive | 
32 | Cc1oc(S(=O)(=O)N2CCCCC2)cc1NC(=O)Nc1ccccc1 | inactive | 
33 | CC1(C)CC[C@]2(C(=O)O[C@@H]3O[C@H](CO)[C@@H](O)[C@H](O)[C@H]3O)CC[C@]3(C)C(=CCC4[C@@]5(C)CC[C@H](O[C@H]6O[C@H](CO)[C@@H](O)[C@H](O[C@@H]7O[C@H](CO)[C@@H](O)[C@H](O)[C@H]7O)[C@H]6O)C(C)(C)C5CC[C@]43C)[C@@H]2C1 (some centres undefined) |  | -4.14% [at 11.6 µM] (inactive)
34 | C/C=C(\C)C(=O)O[C@H]1C=CC(=O)O[C@H]1/C=C/[C@H](O)[C@@H](C)O | inactive | 
35 | C=C(CC/C=C(\C)C(=O)O)C1(O)CC=C(C)CC1 (centres undefined) | inactive | 
36 | CC(=O)OC/C(=C/C(=O)O)CC[C@@H]1C(C)=CC(=O)[C@@H]2C(C)(C)CCC[C@@]12C | inactive | 
37 | CN(C)c1ccc(C2O[C@@H](c3ccccc3)C[C@H](c3ccccc3)O2)cc1 (some centres undefined) | inactive | 
38 | Fc1ccc(-c2c3cccc(C(F)(F)F)c3nn2Cc2ccc(F)cc2Cl)cc1 | inactive | 
39 | Cc1onc(-c2c(Cl)cccc2Cl)c1CC(=O)NCc1ccc(OCC(F)(F)F)nc1 | inactive | 
